# From ChEMBL document CHEMBL2218924, “A broad activity screen in support of a chemogenomic map for kinase signalling research and drug discovery” (Biochem J, 2013)
# Experiments:
# [1] = biological target: Tyrosine-protein kinase SYK (Homo sapiens) (UniProt P43405); settings: at 10 µM
# [2] = biological target: T1, Serine/threonine-protein kinase TAO1 (Homo sapiens) (UniProt Q7L7X3); settings: at 1 µM
# T1 sequence (whole entry): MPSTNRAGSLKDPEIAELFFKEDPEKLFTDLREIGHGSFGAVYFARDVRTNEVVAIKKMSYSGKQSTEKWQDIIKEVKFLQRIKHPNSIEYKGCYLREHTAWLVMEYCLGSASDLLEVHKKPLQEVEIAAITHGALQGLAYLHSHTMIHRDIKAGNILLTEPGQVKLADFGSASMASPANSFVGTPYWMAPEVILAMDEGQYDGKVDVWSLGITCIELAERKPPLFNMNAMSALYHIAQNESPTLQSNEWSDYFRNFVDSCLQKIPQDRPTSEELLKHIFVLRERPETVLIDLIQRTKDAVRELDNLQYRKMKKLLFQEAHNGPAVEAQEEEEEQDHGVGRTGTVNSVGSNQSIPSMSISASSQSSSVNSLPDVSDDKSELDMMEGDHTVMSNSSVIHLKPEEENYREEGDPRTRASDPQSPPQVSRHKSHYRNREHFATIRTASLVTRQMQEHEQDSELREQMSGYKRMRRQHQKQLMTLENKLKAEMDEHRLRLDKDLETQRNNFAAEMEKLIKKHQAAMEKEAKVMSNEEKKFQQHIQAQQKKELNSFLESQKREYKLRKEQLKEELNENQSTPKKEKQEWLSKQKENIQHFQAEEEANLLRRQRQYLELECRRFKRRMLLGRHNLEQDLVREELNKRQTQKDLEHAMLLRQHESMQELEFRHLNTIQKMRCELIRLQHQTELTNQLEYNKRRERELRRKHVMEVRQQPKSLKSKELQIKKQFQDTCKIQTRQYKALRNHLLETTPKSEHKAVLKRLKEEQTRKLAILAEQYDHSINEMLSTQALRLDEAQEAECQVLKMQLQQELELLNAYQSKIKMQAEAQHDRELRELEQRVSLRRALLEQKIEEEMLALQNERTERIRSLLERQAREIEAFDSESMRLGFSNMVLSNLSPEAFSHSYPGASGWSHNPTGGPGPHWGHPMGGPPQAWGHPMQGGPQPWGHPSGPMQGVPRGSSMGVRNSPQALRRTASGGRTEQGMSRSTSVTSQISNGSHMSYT
# [3] = biological target: T2, Serine/threonine-protein kinase TAO2 (Homo sapiens) (UniProt Q9UL54); settings: at 1 µM
# T2 sequence (whole entry): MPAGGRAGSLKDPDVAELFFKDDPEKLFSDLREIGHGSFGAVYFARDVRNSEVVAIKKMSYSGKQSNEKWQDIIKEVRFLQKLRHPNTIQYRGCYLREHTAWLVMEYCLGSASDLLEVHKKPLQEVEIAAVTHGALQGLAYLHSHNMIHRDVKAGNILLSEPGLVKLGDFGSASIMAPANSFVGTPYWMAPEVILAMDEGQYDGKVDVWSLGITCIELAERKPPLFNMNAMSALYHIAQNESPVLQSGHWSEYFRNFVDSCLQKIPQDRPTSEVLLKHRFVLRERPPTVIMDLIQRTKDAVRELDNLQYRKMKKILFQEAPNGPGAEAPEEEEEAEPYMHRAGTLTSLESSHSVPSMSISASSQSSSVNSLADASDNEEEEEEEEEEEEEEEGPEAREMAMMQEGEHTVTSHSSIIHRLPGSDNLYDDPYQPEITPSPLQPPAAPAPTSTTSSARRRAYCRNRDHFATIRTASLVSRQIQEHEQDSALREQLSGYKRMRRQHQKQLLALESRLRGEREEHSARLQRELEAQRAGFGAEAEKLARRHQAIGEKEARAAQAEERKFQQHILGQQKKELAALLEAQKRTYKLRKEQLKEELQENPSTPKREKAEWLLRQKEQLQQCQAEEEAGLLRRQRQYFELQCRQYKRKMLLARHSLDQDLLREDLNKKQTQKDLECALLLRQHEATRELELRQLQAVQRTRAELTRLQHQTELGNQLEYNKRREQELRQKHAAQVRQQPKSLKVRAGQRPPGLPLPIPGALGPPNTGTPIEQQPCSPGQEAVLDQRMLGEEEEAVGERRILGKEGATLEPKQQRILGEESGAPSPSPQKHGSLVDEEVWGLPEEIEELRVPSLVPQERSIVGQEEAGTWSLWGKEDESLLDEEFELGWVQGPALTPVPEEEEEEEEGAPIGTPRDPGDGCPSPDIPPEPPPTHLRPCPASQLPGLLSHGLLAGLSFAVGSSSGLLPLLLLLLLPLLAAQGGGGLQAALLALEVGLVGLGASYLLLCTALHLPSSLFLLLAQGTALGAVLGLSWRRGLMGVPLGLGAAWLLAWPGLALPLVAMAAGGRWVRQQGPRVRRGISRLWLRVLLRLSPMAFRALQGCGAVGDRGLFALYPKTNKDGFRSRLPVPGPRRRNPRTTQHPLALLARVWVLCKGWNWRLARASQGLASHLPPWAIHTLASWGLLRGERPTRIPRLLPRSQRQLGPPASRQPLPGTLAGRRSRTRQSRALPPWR
# [4] = biological target: T2, Serine/threonine-protein kinase TAO2 (Homo sapiens); settings: at 10 µM
# [5] = biological target: T3, Serine/threonine-protein kinase TAO3 (Homo sapiens) (UniProt Q9H2K8); settings: at 1 µM
# T3 sequence (whole entry): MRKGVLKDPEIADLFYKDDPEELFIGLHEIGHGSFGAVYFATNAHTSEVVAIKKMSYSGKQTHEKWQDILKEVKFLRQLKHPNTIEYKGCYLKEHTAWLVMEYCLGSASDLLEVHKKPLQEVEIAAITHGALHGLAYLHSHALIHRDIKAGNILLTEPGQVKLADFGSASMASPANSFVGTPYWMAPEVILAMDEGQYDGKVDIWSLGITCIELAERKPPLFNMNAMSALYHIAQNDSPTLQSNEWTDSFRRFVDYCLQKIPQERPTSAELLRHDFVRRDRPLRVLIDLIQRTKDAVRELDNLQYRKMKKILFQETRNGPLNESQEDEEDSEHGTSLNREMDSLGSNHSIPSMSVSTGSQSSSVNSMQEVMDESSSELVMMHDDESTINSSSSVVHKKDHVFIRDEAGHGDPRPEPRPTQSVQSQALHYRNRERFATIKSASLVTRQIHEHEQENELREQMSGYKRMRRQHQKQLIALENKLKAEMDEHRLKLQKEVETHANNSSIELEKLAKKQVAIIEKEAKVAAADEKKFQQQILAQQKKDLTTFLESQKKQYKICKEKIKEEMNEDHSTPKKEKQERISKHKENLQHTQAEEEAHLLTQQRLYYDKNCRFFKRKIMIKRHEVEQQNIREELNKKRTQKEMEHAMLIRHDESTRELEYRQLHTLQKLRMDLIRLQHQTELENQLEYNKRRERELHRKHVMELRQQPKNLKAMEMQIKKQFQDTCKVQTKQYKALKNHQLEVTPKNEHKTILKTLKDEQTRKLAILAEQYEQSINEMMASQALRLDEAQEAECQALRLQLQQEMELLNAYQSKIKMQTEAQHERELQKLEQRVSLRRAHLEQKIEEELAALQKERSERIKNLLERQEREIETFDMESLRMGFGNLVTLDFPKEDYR
# [6] = biological target: T4, Serine/threonine-protein kinase TBK1 (Homo sapiens) (UniProt Q9UHD2); settings: at 1 µM
# T4 sequence (whole entry): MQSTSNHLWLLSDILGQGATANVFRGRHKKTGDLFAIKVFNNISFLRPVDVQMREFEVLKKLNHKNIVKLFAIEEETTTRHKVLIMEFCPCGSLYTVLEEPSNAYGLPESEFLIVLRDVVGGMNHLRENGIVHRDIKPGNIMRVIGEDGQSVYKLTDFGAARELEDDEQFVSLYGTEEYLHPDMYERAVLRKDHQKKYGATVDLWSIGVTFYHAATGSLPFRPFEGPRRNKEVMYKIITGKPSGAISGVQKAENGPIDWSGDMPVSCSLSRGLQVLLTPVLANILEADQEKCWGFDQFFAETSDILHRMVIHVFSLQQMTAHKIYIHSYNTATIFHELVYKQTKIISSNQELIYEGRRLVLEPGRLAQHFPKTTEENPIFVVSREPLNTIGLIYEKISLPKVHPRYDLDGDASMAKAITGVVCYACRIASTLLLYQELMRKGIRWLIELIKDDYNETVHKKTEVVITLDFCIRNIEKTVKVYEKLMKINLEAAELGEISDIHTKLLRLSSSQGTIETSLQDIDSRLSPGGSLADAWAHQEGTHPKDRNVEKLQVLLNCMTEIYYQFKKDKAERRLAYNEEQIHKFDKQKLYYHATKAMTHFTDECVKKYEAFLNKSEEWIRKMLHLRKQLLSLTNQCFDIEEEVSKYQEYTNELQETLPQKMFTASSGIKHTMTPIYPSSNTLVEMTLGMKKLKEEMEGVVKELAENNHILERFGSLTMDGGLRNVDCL
# [7] = biological target: T4, Serine/threonine-protein kinase TBK1 (Homo sapiens); settings: at 10 µM
# [8] = biological target: T5, TGF-beta receptor type-1 (Homo sapiens) (UniProt P36897); settings: at 1 µM
# T5 sequence (whole entry): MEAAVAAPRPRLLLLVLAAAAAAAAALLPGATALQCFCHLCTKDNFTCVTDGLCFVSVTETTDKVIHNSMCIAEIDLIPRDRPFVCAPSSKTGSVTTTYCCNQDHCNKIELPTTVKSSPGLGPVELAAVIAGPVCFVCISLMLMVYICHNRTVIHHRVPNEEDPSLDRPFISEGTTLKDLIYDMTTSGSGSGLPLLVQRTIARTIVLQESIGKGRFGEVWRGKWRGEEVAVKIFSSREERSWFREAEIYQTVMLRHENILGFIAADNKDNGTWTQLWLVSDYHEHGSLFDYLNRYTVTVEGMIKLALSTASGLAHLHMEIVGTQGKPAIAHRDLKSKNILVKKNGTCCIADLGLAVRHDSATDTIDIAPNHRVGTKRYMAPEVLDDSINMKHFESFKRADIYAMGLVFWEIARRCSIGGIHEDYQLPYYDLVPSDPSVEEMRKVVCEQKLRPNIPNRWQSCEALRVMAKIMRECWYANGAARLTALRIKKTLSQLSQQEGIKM
# [9] = biological target: T5, TGF-beta receptor type-1 (Homo sapiens); settings: at 10 µM
# [10] = biological target: Insulin-like growth factor 1 receptor (Homo sapiens) (UniProt P08069); settings: at 1 µM
# [11] = biological target: Insulin-like growth factor 1 receptor (Homo sapiens) (UniProt P08069); settings: at 10 µM
# [12] = biological target: T6, Inhibitor of nuclear factor kappa-B kinase subunit alpha (Homo sapiens) (UniProt O15111); settings: at 1 µM
# T6 sequence (whole entry): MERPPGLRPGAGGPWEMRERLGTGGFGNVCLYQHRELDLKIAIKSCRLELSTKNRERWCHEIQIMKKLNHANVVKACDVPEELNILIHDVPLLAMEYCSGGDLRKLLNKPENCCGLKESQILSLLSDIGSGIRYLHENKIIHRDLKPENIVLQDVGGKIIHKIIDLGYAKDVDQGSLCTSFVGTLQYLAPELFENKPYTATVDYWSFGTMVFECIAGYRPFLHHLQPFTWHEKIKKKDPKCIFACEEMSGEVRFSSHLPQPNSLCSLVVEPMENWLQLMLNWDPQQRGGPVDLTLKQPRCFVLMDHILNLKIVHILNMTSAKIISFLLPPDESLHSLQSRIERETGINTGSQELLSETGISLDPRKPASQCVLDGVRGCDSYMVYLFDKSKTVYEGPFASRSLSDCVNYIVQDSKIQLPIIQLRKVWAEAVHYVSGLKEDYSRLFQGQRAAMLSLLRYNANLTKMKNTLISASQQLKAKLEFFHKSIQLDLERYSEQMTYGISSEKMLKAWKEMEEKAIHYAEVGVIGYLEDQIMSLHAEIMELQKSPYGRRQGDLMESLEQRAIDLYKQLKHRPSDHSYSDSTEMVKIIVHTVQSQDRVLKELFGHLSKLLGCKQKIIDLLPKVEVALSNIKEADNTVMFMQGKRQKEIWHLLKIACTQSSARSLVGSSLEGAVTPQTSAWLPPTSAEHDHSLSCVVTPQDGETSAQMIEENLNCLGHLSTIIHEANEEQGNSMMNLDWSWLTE
# [13] = biological target: T7, Inhibitor of nuclear factor kappa-B kinase subunit beta (Homo sapiens) (UniProt O14920); settings: at 1 µM
# T7 sequence (whole entry): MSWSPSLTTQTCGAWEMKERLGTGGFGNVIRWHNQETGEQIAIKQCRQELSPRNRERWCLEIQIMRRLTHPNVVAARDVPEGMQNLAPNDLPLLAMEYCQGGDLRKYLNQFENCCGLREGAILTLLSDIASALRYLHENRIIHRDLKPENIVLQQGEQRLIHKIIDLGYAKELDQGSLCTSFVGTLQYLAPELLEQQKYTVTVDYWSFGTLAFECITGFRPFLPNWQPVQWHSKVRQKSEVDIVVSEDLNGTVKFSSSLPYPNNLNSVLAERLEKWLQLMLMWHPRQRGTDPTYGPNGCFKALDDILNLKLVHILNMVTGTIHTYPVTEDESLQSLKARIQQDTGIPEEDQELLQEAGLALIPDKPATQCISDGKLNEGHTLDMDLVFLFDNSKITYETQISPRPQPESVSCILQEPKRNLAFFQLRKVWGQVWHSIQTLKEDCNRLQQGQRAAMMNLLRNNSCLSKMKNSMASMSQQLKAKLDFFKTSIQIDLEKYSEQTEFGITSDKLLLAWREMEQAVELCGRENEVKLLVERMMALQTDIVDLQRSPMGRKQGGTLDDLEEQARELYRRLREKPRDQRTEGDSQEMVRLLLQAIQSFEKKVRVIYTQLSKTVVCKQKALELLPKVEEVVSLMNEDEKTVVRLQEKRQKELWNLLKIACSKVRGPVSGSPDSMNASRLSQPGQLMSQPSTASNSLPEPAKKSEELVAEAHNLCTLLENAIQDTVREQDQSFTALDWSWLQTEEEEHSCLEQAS
# [14] = biological target: T7, Inhibitor of nuclear factor kappa-B kinase subunit beta (Homo sapiens); settings: at 10 µM
# [15] = biological target: Insulin receptor (Homo sapiens) (UniProt P06213); settings: at 1 µM
# Sequence of Insulin receptor (Homo sapiens) (P06213 28-758 limits assumed): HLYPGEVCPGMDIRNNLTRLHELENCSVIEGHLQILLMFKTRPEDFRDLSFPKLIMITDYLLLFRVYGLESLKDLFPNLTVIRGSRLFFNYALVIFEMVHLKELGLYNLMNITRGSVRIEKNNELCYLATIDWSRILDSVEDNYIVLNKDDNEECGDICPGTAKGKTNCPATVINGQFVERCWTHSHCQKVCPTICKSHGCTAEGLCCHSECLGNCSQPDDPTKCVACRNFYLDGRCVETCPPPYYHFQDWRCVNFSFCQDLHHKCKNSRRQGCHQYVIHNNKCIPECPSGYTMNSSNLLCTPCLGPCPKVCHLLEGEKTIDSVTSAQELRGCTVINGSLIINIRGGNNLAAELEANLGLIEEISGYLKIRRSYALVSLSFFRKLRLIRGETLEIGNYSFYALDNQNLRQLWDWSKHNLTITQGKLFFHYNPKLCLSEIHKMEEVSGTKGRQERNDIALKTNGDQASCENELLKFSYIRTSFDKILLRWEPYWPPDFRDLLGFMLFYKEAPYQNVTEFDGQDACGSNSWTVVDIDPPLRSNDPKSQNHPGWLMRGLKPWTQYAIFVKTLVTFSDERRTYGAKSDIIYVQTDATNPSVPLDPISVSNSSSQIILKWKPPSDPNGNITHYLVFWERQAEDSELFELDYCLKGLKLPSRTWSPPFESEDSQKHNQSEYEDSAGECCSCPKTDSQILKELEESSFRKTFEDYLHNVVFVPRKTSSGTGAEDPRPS
# Sequence of Insulin receptor (Homo sapiens) (P06213 763-1382 limits assumed): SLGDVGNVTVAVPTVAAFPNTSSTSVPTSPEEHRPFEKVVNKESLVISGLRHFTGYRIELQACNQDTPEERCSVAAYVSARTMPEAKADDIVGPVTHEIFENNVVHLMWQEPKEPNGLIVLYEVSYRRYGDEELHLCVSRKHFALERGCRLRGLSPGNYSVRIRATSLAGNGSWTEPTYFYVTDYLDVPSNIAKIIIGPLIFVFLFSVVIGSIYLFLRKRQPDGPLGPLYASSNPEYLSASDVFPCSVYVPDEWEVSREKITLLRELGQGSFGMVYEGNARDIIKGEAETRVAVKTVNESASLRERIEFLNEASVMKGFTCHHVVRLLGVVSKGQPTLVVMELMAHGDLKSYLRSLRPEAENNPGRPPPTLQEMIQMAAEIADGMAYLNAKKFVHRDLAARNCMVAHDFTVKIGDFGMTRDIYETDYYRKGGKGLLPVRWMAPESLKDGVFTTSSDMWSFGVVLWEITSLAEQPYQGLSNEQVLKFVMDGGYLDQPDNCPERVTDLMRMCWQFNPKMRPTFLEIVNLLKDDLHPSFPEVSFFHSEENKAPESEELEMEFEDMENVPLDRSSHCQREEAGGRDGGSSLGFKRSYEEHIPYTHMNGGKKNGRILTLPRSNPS
# Sequence of Insulin-like growth factor 1 receptor (Homo sapiens) (P08069 31-736 limits assumed): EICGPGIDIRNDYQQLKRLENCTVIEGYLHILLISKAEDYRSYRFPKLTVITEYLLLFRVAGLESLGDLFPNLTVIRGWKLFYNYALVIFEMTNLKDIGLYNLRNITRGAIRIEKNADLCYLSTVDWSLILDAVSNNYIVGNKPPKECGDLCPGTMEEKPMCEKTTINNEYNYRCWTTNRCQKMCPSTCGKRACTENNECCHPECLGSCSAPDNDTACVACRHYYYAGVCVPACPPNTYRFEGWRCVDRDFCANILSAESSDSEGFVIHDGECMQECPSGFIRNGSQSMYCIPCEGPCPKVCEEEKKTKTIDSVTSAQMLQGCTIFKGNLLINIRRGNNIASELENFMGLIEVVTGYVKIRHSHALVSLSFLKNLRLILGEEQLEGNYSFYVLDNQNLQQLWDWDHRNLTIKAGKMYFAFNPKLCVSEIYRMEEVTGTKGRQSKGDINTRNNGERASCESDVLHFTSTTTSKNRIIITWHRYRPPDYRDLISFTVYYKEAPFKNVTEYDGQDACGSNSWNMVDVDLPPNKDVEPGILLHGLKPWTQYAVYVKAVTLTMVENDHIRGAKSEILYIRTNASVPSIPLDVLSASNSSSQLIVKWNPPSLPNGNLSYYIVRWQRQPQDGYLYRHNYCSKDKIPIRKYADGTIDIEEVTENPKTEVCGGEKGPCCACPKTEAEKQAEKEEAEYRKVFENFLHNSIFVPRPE
# Sequence of Insulin-like growth factor 1 receptor (Homo sapiens) (P08069 741-1367 limits assumed): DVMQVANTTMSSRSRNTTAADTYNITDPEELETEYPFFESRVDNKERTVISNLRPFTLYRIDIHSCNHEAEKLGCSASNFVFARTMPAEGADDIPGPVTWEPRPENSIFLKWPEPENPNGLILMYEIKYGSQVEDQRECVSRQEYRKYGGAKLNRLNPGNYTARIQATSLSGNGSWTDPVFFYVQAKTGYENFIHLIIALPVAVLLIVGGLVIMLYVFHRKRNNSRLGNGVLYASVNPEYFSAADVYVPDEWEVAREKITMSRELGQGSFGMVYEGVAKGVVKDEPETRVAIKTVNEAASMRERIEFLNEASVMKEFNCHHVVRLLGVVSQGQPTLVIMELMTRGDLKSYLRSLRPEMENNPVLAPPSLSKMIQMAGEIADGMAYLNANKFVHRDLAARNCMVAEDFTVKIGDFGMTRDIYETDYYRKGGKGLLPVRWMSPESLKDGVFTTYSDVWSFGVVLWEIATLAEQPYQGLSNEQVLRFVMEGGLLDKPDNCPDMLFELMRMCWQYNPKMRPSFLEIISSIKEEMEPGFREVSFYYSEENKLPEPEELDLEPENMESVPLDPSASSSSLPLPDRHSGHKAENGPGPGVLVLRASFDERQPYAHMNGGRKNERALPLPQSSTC
smiles,measurement,setting,value
Nc1ncnc2[nH]nc(Nc3ccc(F)cc3)c12,residual activity,[1],97%
same,residual activity,[2],107%
same,residual activity,[3],102%
same,residual activity,[4],91%
same,residual activity,[5],101%
same,residual activity,[6],77%
same,residual activity,[7],58%
same,residual activity,[8],107%
same,residual activity,[9],74%
same,residual activity,[10],109%
same,residual activity,[11],112%
same,residual activity,[12],105%
same,residual activity,[13],115%
same,residual activity,[14],108%
same,residual activity,[15],141%
